# Pf growth 48h: inhibits P. falciparum growth in the first generation, 48 h. actives 5.9% (n = 310,000). Potency, µM (series often up to 28.7 µM), usual class: inhibitors. P. falciparum luciferase growth in erythrocytes, 48 h
#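 Luciferase-expressing P. falciparum in infected erythrocytes (2% hematocrit, 0.1% parasitemia final) in RPMI 1640/0.5% Albumax were exposed to compound for 48 hours at 37 C, 5% CO2; growth read as luminescence.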
# Pf growth 96h: P. falciparum growth inhibition at 96 hour, primary screen for plastid delayed-death inhibitors. Potency, µM (doses to about 28.7 µM), most hits filed as inhibitors. actives 6.9% (n = 320,000). P. falciparum luciferase reporter growth, 96 h
#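 Luminescence readout: decreased luciferase signal marks inhibited growth of reporter-expressing P. falciparum in infected red cells (2% hematocrit, 0.05% parasitemia final), exposed to compound two generations (96 h, 37 C, 5% CO2).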
# SARS PLpro yeast: SARS-CoV PLP inhibition in yeast | S. cerevisiae expressing SARS-CoV PLpro, growth rescue | Potency, µM (doses to about 32.9 µM), most hits filed as activators | actives 0.19% (n = 330,000) | AID 485353; calls by dose curve; further: nearly all actives have a fitted effect of over 55% in size
# Sm TGR block: inhibitors of Schistosoma mansoni thioredoxin glutathione reductase; Q962Y6; purified TGR, DTNB reduction, TNB absorbance 405 nm; Potency, µM (highest dose often 114 µM), usual class: inhibitors; actives 3% (n = 360,000); AID 485364; further: nearly all actives have a fitted effect of over 60% in size
#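 TGR 20 nM + NADPH 100 uM (dispensed conc.), cpd preinc 15 min RT; start with NADPH (500 uM addition) then DTNB (15 mM addition). Kinetic TNB absorbance, 405 nm filter. Four-parameter Hill fit across titration.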
# Hits are given with their value; n = inactive; u = inconclusive; x = not tested or not shown. Shown are actives, neighbours in structure and some others; about 12% of the full set was active somewhere. Unless noted, the call rests on the fitted dose curve; in most records, active means well fitted curve in the direction sought with a large enough effect; inconclusive means small, poorly fitted or top-dose-only effect, or another doubt; inactive means no such curve, though single readings can be large; an effect the other way counts as inactive or inconclusive.
SMILES,Pf growth 48h,Pf growth 96h,SARS PLpro yeast,Sm TGR block
Fc1ccc(NC(=S)N2CCn3cccc3C2c2cccnc2)cc1 (centres undefined),u,n,n,n
Cc1c(NC(=O)c2csc3c2CCCC3)c(=O)n(-c2ccccc2)n1C,n,n,n,n
COc1ccc(S(=O)(=O)c2c(O)c(C)cc(NS(=O)(=O)c3ccc(Cl)cc3)c2C(C)C)cc1,x,x,x,n
O=C(c1ccc(F)cc1)N1CCN(CCc2ccncc2)CC1,x,x,x,40µM
CCOC(=O)c1ccc(NC(=O)CSc2nnc(C3CCCCC3)n2C)cc1,6.6µM,8.3µM,n,n
O=C1CCCc2nc(N3CCN(C(=O)c4ccco4)CC3)ncc21,n,9.3µM,n,n
COc1ccc(C/C(C)=N/NC(=S)Nc2ccccc2)cc1,n,n,11µM,n
O=C(/C=C/c1ccco1)NC(=S)Nc1ccccc1N1CCOCC1,13µM,u,n,32µM
Cc1ccc(C)c(-c2cc(C(=O)Nc3nccs3)c3ccccc3n2)c1,u,1.9µM,n,n
CCc1ccc(CNC(=O)c2ccc3c(c2)nc2n3CCCCC2)cc1,x,x,x,n
CCN1C(=O)/C(=C\c2ccncc2)SC1=S,n,n,n,n
CCCN1C(=O)C(O)(CC(=O)c2ccc(OC)c(OC)c2)c2ccccc21 (centres undefined),x,x,x,n
Cc1cc(N2C(=O)c3ccc(C(=O)Nc4ccc(CC(=O)O)cc4)cc3C2=O)no1,n,1.9µM,n,n
CCN(CC)S(=O)(=O)c1cccc(NC(=O)C2SC(=Nc3ccc(C)cc3C)C(C(=O)NC(C)COC)=C2N)c1 (centres undefined),x,3.7µM,n,n
COc1ccc(C(=O)CCC(=O)Nc2ccc(N3CCCCC3)cc2)cc1OC,u,u,n,n
Cc1[nH]n(-c2ccccc2)c(=O)c1/C=N/NC(=O)c1ccccc1F,x,2.33µM,n,n
COc1ccc(-c2ccc(CCC(=O)O)n2NC(=O)c2ccc(O)cc2)cc1,n,n,n,n
CC(=O)Nc1ccc(S(=O)(=O)Oc2ccc(N3C(=O)C4CCCCC4C3=O)cc2)cc1 (centres undefined),n,n,n,n
O=C(c1cc([N+](=O)[O-])ccc1N1CCCC1)N1CCCC1,n,u,n,x
COc1ccccc1NC(=O)CN1C(=O)CCSc2ccccc21,x,x,x,n
COc1cc([C@H]2c3[nH]c4ccccc4c3C[C@H]3C(=O)N4[C@@H](c5cc(OC)c(OC)c(OC)c5)c5[nH]c6ccccc6c5C[C@H]4C(=O)N23)cc(OC)c1OC,0.415µM,0.465µM,n,n
COc1ccc(C(=O)N=C2SC3CS(=O)(=O)CC3N2c2ccc(N(C)C)cc2)cc1OC (centres undefined),n,9.3µM,n,n
CN(c1ccc(Cl)cc1)c1cc(=O)n(C)c2ccccc12,5.86µM,n,n,n
Cc1ccc(-n2cc(CN3CCN(c4ccccn4)CC3)c(-c3ccc(F)cc3)n2)cc1,9.28µM,n,n,n
S=C(NCCc1ccccc1)N1CCn2cccc2C1c1cccnc1 (centres undefined),12µM,10µM,n,n
SMILES,Pf growth 48h,Pf growth 96h,SARS PLpro yeast,Sm TGR block
COc1cc(NCCCC(C)N)c2ncccc2c1 (centres undefined),0.26µM,0.85µM,n,35µM
COc1ccc(OC)c(CCNC(=O)C(C)n2c(C)c3cnn(-c4ccccc4)c(=O)c3c2C)c1 (centres undefined),x,x,x,n
COc1ccc(C(=O)c2cn(Cc3ccc(F)cc3)c3ccc(C)cc3c2=O)cc1,x,x,x,n
COc1cc2c(cc1OC)CN(C(C)C(=O)N1CCc3ccccc31)CC2 (centres undefined),x,u,n,n
Cc1nc(CNS(=O)(=O)c2ccc(F)cc2)cs1,n,n,n,n
O=C(Nc1ccc(C2=NCCN2)cc1)c1ccc(C(=O)Nc2ccc(C3=NCCN3)cc2)c(Cl)c1,0.52µM,u,n,n
Cc1ccc(C(C(=O)NC2CCCC2)N(Cc2cccnc2)C(=O)c2snc(C(N)=O)c2N)o1 (centres undefined),n,u,n,45µM
CCC1Oc2ccccc2N(CC(=O)NCc2cc(OC)ccc2OC)C1=O (centres undefined),x,x,x,n
COc1ccc(C2(C(=O)NCc3ccco3)CCCC2)cc1OC,u,n,n,44.7µM
Cc1ccccc1NC(=S)NCc1ccco1,n,0.33µM,n,u
O=[N+]([O-])c1ccccc1S(=O)(=O)Nc1cccc(-c2ccc3nncn3n2)c1,n,n,n,n
